Here are results for 39 molecules from PubChem BioAssay (NCATS).

Records with an inconclusive call do not appear. Where a call stands in place of a potency, no number is given. Calls of active or inactive are those of the source. Calls follow the shape of the dose curve; as a rule, active = well fitted inhibition curve with a large enough effect; inconclusive = small, poorly fitted or top-dose-only effect; inactive = flat fitted curve, though single readings scatter. *1 amine or outer side, *2 acyl side, *3 side chain or, on linkers, in order; H or OH if unused. Where a SMILES comes first, the peptide text is derived from it. Bridges are numbered along the chain shown (N, C = ends). [ ]: non-standard residue; d: D form. The star is where a group is joined. ξ: configuration not given here. ξhTyr(3S-OH,4S-OH,3'-OSO3H) = NC(C(=O)O)[C@H](O)[C@@H](O)c1ccc(O)c(OS(=O)(=O)O)c1; Orn(4R-OH,5R-OH) = O=C([C@H](C[C@@H](O)[C@@H](O)N[*:3])N[*:1])[*:2]; X2 = CCCCCOc1ccc(-c2cc(-c3ccc(C(=O)*)cc3)no2)cc1; X3 = C[C@H]1CN([*:1])C(C(=O)[*:2])[C@H]1O; ξGln(3R-OH) = NC(=O)C[C@@H](O)C(N)C(=O)O; ξPro(4R-OH) = O=C(O)C1C[C@@H](O)CN1; ξThr(3R) = C[C@@H](O)C(N)C(=O)O; βNA = c1ccc2cc(N*)ccc2c1; Cbz = O=C(OCc1ccccc1)*; CH2F = FC*

This experiment is described as follows: Primary qHTS for inhibitors of nuclear receptor binding SET domain protein 2 (NSD2) in an isogenic RCH-ACV NSD2 p.E1099K mutant (9B) (AID 1645876). Also: nearly all actives have a fitted effect of over 70% in size. The note with it: RCH-ACV (leukaemia line) NSD2 E1099K (9B) viability, CellTiter-Glo, 72 h; series mostly up to 44.9 µM.
As for `C#CCCCn1cc(-c2cccc3c2N[C@@H](C)CC(=O)N3)cn1`, the Potency result is “inactive”.

In the case of `OC[C@H]1O[C@@H](OCc2ccccc2)[C@H](O[C@@H]2OC[C@@H](O)[C@H](O)[C@H]2O)[C@@H](O)[C@@H]1O`, the Potency result is “inactive”.

As for `Cc1cn2cc(CC(=O)N3CCC4(CC3)CN(Cc3ccc(-n5nccn5)cc3Cl)C4)nc2s1`, the Potency result is “inactive”.

`C[C@]12CC/C(=N\OCC(=O)O)C=C1CC[C@@H]1[C@@H]2[C@@H](O)C[C@@]2(C)[C@H]1CC[C@]2(O)C(=O)CO`: the Potency result is “inactive”.

As to `C/C(=C\CCC(C)C1CC(O)C2(C)C3CCC4C(C)(C)C(OC5OCC(O)C(O)C5O)CCC45CC35CC(O)C12C)C(=O)O` (centres undefined), the Potency entry is “inactive”.

Regarding `C=C1CCc2occ(C)c2[C@H]2[C@H]1[C@@]13O[C@@]1(C[C@@H](C)[C@H]3OC(C)=O)[C@H]1O[C@@]21C`, the Potency result was “inactive”.

On to `CC12CC(O)C(O)C=C1c1cc(O)cc(O)c1C(=O)O2` (centres undefined), for which the Potency entry was “inactive”.

For the molecule `CC(C)CC(NC(=O)OCc1ccccc1)C(=O)NC(CC(C)C)C(=O)NC(CCC(=O)O)C(=O)Nc1ccc2ccccc2c1` (stereo not drawn) (Cbz-Leu-Leu-Glu-βNA; configuration not given here), the Potency entry was “inactive”.

As to `C/C1=C\CC[C@]2(C)O[C@H]2C(=O)c2c(C)coc2C1`, the Potency result is “inactive”.

With `O=C1C[C@@]2(C(=O)N1)C(=O)N(Cc1ccc(Br)cc1F)C(=O)c1cccn12`, the Potency entry was “inactive”.

Regarding `COc1ccc(O[C@@H]2O[C@H](CO)[C@@H](O)[C@H](O)[C@H]2O)cc1OC`, the Potency entry is “inactive”.

In the case of `C=C1C2CCC3CC2(CC(O)C2(O)C1CC(OC1OC(CO)C(O)C(O)C1O)C2(C)C)CC3(C)O` (centres undefined), the Potency entry is “inactive”.

Take `COc1cc(/C=C/C(=O)O[C@@H]2O[C@H](CO)[C@@H](O)[C@H](O)[C@H]2O)ccc1O`: the Potency entry is “inactive”.

In the case of `OC[C@H]1O[C@@H](OCCc2ccccc2)[C@H](O)[C@@H](O)[C@@H]1O`, the Potency entry is “inactive”.

Consider `CC(C)C(NC(=O)c1ccc(O)cc1)C(=O)N1CCCC1C(=O)Nc1c(O)cccc1C(=O)O` (centres undefined), for which the Potency entry was “inactive”.

For the molecule `O=C(O[C@@H]1O[C@H](CO)[C@@H](O)[C@H](O)[C@H]1O)c1ccccc1`, the Potency entry was “inactive”.

On to `Cc1ncc([N+](=O)[O-])n1C[C@H](O)CN1CCOCC1`, for which the Potency entry was “inactive”.

For the molecule `CC1(C)CC[C@]2(C(=O)O[C@@H]3O[C@H](CO[C@@H]4O[C@H](CO)[C@@H](O)[C@H](O)[C@H]4O)[C@@H](O)[C@H](O[C@@H]4O[C@H](CO)[C@@H](O)[C@H](O)[C@H]4O)[C@H]3O)CC[C@]3(C)C(=CCC4[C@@]5(C)CC[C@H](O[C@@H]6OC[C@@H](O)[C@H](O)[C@H]6O)[C@@](C)(C(=O)O)C5CC[C@]43C)[C@@H]2C1` (some centres undefined), the activity change, negative = viability loss is 0.102% [at 9.23 µM] (inactive).

Consider `CC1(C)CCC2(C(=O)O)C(O)CC3(C)C(=CCC4C5(C)CCC(OC6OC(CO)C(O)C(O)C6OC6OC(CO)C(O)C(O)C6OC6OCC(O)(CO)C6O)C(C)(C)C5CCC43C)C2C1` (centres undefined), for which the activity change, negative = viability loss is 3.44% [at 9.23 µM] (inactive).

Consider `O=C(/C=C/c1ccc(O)cc1)OCC1OC(O)C(OC2OC(CO)C(O)C(O)C2O)C(O)C1O` (centres undefined), for which the Potency result was “inactive”.

For `C[C@]1(OC(=O)/C=C\c2ccc(O)cc2)C[C@@H](O)[C@]2(O)C=CO[C@@H](O[C@@H]3O[C@H](CO)[C@@H](O)[C@H](O)[C@H]3O)C12` (some centres undefined), the Potency result is “inactive”.

For `COc1cc(C(O)C2COC(c3ccc(OC4OC(CO)C(O)C(O)C4O)c(OC)c3)C2CO)ccc1O` (centres undefined), the Potency entry is “inactive”.

Regarding `COc1cc(C(C)=O)ccc1O[C@@H]1O[C@H](CO)[C@@H](O)[C@H](O)[C@H]1O`, the Potency result was “inactive”.

Regarding `CC(C)=CCC/C(C)=C/CO[C@@H]1O[C@H](CO[C@@H]2O[C@@H](CO)[C@H](O)[C@H]2O)[C@@H](O)[C@H](O)[C@H]1O`, the Potency entry is “inactive”.

For the molecule `CC(O)C1CCC2C3CCC4CC(OC5OC(C(=O)O)C(O)C(O)C5O)CCC4(C)C3CCC12C` (centres undefined), the Potency result is “inactive”.

`CCCCCOc1ccc(-c2cc(-c3ccc(C(=O)N[C@H]4C[C@@H](O)[C@@H](O)NC(=O)C5[C@@H](O)[C@@H](C)CN5C(=O)C([C@H](O)CC(N)=O)NC(=O)C([C@H](O)[C@@H](O)c5ccc(O)c(OS(=O)(=O)O)c5)NC(=O)C5C[C@@H](O)CN5C(=O)C([C@@H](C)O)NC4=O)cc3)no2)cc1` (stereo partly drawn) (X2-[Orn(4R-OH,5R-OH)][ξThr(3R)][ξPro(4R-OH)][ξhTyr(3S-OH,4S-OH,3'-OSO3H)][ξGln(3R-OH)][X3]; lactam 1-C): the Potency result was “inactive”.

Consider `CC(C)[C@@H](C(=O)O)N1Cc2c(cc(O)c3c2O[C@]2(C3)[C@H](C)CCC3C(C)(C)[C@H](O)[C@H](O)C[C@@]32C)C1=O` (some centres undefined), for which the Potency entry was “inactive”.

Consider `CC1OC(O[C@@H]2[C@@H](O)[C@H](OC(=O)[C@]34CCC(C)(C)C[C@H]3C3=CCC5[C@@]6(C)CC[C@H](O[C@@H]7O[C@H](C(=O)O)[C@@H](O)[C@H](O[C@@H]8OC[C@@H](O)[C@H](O)[C@H]8O)[C@H]7O[C@@H]7O[C@H](CO)[C@H](O)[C@H](O)[C@H]7O)[C@@](C)(C=O)C6CC[C@@]5(C)[C@]3(C)C[C@H]4O)O[C@H](C)[C@@H]2OC2OC(C)C(OC3OCC(O)C(O)C3O)C(O)C2O)C(O)C(O)C1O` (some centres undefined), for which the activity change, negative = viability loss is -4.28% [at 9.23 µM] (inactive).

For the molecule `C=C(C)[C@@]1(O)C[C@@]2(C)C(=CC1=O)CC[C@@H](O)[C@@H]2C`, the Potency result is “inactive”.

With `OC[C@@]1(O)CO[C@H](OC[C@H]2O[C@@H](OC(CCCCc3ccc(O)cc3)CCc3ccc(O)cc3)[C@H](O[C@H]3OC[C@](O)(CO)[C@H]3O)[C@@H](O)[C@@H]2O)[C@@H]1O` (some centres undefined), the Potency entry was “inactive”.

On to `CC1(C)CC[C@]2(C(=O)O)CC[C@]3(C)C(=CCC4[C@@]5(C)CC[C@H](O[C@@H]6O[C@H](C(=O)O)[C@@H](O)[C@H](O)[C@H]6O)C(C)(C)C5CC[C@]43C)C2C1` (some centres undefined), for which the Potency result was “inactive”.

On to `COC(=O)CC[C@H](NC(=O)[C@H](CC(C)C)NC(=O)OCc1ccccc1)C(=O)N[C@@H](Cc1cnc[nH]1)C(=O)N[C@@H](CC(=O)OC)C(=O)CF` (Cbz-LE(OMe)HD(OMe)-CH2F), for which the activity change, negative = viability loss was -7.97% [at 9.23 µM] (inactive).

Regarding `C[C@H]1[C@@H](O)[C@H](O)C2[C@]3(C)C([C@@H](O)[C@H]4OC(=O)[C@@H]1[C@@]24C)[C@](C)(O)C=C[C@H]3O[C@@H]1O[C@H](CO)[C@@H](O)[C@H](O)[C@H]1O` (some centres undefined), the Potency entry is “inactive”.

In the case of `C[C@@H]1O[C@@H](O[C@H]2[C@H](O)[C@@H](O)[C@H](OC[C@H]3O[C@@H](OC(=O)[C@]45CCC(C)(C)C[C@H]4C4=CCC6[C@@]7(C)C[C@@H](O)[C@H](O)[C@@](C)(CO)C7[C@H](O)C[C@@]6(C)[C@]4(C)CC5)[C@H](O)[C@@H](O)[C@@H]3O)O[C@@H]2CO)[C@H](O)[C@H](O)[C@H]1O` (some centres undefined), the outcome is “inactive [at 9.23 µM]”.

With `C[C@]12CCC[C@](C)(C(=O)O)C1CCC13CC(CO)C(CCC12)C3` (some centres undefined), the Potency entry is “inactive”.

As for `CC(C)C1(O)C=C2C(=O)CC3C(C)(C(=O)O)CCCC3(C)C2CC1` (centres undefined), the Potency result was “inactive”.

Take `CC(CC12CCCN1C(=O)C1CCCN1C2=O)OC(N)=O` (centres undefined): the Potency result was “inactive”.

`CC(/C=C/C=C(\C)C(=O)O[C@@H]1O[C@H](CO[C@@H]2O[C@H](CO)[C@@H](O)[C@H](O)[C@H]2O)[C@@H](O)[C@H](O)[C@H]1O)=C\C=C\C=C(C)\C=C\C=C(/C)C(=O)O[C@@H]1C[C@](O)(C(=O)O)C[C@@H](O)[C@H]1OC(=O)/C=C/c1ccc(O)c(O)c1`: the activity change, negative = viability loss is -6.13% [at 9.23 µM] (inactive).

For the molecule `COC(=O)C1=C[C@@H](O)[C@@H](O)[C@H](O[C@@H]2O[C@H](CO)[C@@H](O)[C@H](O)[C@H]2OC(=O)/C=C/c2ccccc2)C1`, the Potency result is “inactive”.
